JMJD2A Tudor inh = qHTS Assay for Inhibitors of JMJD2A-Tudor Domain | AlphaScreen JMJD2A-Tudor / H3K4me3 peptide binding | Potency, µM (titrated, usually from 114 µM), inactives show at the top dose activity change, negative = inhibition, actives largely listed as inhibitors | 4.4% of 390,000 active; note: % is set by controls: 0 for no effect and ±100 for the full control effect; nearly all actives have a fitted effect of over 50% in size
TDP1 block = qHTS Assay for Inhibitors of Tyrosyl-DNA Phosphodiesterase (TDP1); recombinant TDP1, AlphaScreen DNA substrate cleavage; Tyrosyl-DNA phosphodiesterase 1 (Homo sapiens), Q9NUW8; Potency, µM (doses to about 130 µM), for inactives: at the top dose activity change, negative = inhibition, most hits filed as inhibitors; 0.28% of 350,000 active; note: % is set by controls: 0 for no effect and ±100 for the full control effect; nearly all actives have a fitted effect of over 40% in size
Target sequence (Q9NUW8 whole entry, looked up): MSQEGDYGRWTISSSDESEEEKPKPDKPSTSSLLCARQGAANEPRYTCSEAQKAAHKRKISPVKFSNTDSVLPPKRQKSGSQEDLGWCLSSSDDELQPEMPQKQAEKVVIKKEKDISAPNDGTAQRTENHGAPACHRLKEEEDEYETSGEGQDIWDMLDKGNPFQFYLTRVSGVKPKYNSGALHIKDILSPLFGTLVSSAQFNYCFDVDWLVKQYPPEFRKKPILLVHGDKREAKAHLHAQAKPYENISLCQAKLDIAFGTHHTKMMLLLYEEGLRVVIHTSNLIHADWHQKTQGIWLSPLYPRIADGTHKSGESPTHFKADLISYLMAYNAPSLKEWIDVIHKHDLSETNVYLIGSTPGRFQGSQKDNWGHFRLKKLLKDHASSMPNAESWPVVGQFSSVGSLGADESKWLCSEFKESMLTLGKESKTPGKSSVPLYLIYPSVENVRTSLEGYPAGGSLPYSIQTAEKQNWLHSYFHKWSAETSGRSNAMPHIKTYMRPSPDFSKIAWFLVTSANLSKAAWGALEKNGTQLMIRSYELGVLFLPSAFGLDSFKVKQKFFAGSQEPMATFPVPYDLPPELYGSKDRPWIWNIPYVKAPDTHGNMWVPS
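Steps: enzyme plus compound, 15 min RT; add biotin/phosphotyrosine-FITC oligonucleotide (15 nM final), react 5 min; add donor/acceptor beads (10 ug/ml final), 10 min; read AlphaScreen. Tdp1 at 1 nM final.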
HP1b binding inh = HTS for Inhibitors of HP1-beta Chromodomain Interactions with Methylated Histone Tails. Chromobox protein homolog 1 (Homo sapiens), P83916. AlphaScreen HP1-beta / biotin-H3K9me3 peptide binding. Potency, µM (doses to about 114 µM), inactives show top-dose activity change, negative = inhibition, hits mostly inhibitors. 0.56% of 390,000 active; note: nearly all actives have a fitted effect of over 70% in size
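Compound inhibition of the preformed complex between 50 nM HP1-beta and 50 nM biotinylated H3K9me3 peptide was read by AlphaScreen. Buffer was PBS pH 7.4 with 0.01% Tween-20. Incubations ran 30 min at room temperature, with 10 ug/mL donor/acceptor beads.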
G9a block = qHTS Assay for Inhibitors of Histone Lysine Methyltransferase G9a; Histone-lysine N-methyltransferase EHMT2 (Homo sapiens), Q96KQ7; G9a H3K9 monomethylation, AlphaScreen, 2 h; Potency, µM (series often up to 102 µM), without a hit: at the highest dose activity, negative = inhibition, most hits filed as inhibitors; 8.8% of 350,000 active; note: % is set by controls: 0 for no effect and ±100 for the full control effect; nearly all actives have a fitted effect of over 75% in size
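Signal arises when biotinylated H3K9 peptide, once monomethylated, bridges streptavidin donor and antibody-captured acceptor beads. Enzyme at 20 nM was preincubated 15 min with test compounds; peptide 500 nM and SAM 20 uM then reacted for 2 h.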
Sfp inh = qHTS Assay for Inhibitors of Bacillus subtilis Sfp phosphopantetheinyl transferase (PPTase) | 4'-phosphopantetheinyl transferase ffp (Bacillus subtilis), Q9F4F7 | Biochemical Sfp PPTase activity, qHTS | Potency, µM, for the others: largest response in the series, negative = inhibition, hits mostly inhibitors | 3.5% of 310,000 active;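 note: the enzyme is Sfp with the accession as filed and its product quenches rhodamine fluorescence; 0% = enzyme reaction without inhibitor and -100% = no enzyme wells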
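Step 1, compound plus 15 nM Sfp-PPTase, 15 min, room temperature. Step 2, add rhodamine-CoA (5 uM) and BHQ-2-YbbR (12.5 uM). Step 3, read 525/598 nm fluorescence at 0 and 30 min.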
BAZ2B inh = qHTS Assay for Inhibitors of BAZ2B. Bromodomain adjacent to zinc finger domain protein 2B (Homo sapiens), Q9UIF8. AID 504333, 2011. 4.4% of 360,000 active. Potency, µM (titrated, usually from 114 µM), for the others: at the top dose activity change, negative = inhibition, actives largely listed as inhibitors. AlphaScreen BAZ2B-H3K14Ac peptide displacement; note: % is set by controls: 0 for no effect and ±100 for the full control effect; nearly all actives have a fitted effect of over 60% in size
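Multi-concentration screen (max 110 uM) measuring displacement of acetylated histone H3 peptide from BAZ2B by AlphaScreen, using 50 nM protein, 50 nM peptide and 10 ug/mL streptavidin donor plus Ni-chelate acceptor beads.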
* = called active by the depositor; ! = repeats disagree; [ ] = dose if it differs, or a comment. Sampled rows, rich in hits. Any-hit rate of the full collection: about 12%. Calls come from the whole dose curve; as a rule, active = well fitted curve in the direction sought with a large enough effect; inconclusive = small, poorly fitted or top-dose-only effect, or another doubt; inactive = no such curve, though single readings can be large; an effect the other way counts as inactive or inconclusive. Potency is the fitted concentration of half-maximal effect.

COCCNC(=O)c1c(NC(=O)c2ccco2)n(Cc2ccccc2)c2nc3ccccc3nc12 was read as JMJD2A Tudor inh -5%, TDP1 block 0%, HP1b binding inh 70%, G9a block inconclusive, Sfp inh 22µM* and BAZ2B inh 7%.
`CN(C)[C@@H]1C(=O)C(C(N)=O)=C(O)[C@]2(O)C(=O)C3=C(O)c4c(O)cccc4[C@@](C)(O)[C@H]3[C@H](O)[C@@H]12` gave G9a block 5µM* and Sfp inh -2%.
Cc1ccccc1-n1c(O)c(/C=C2/C(c3ccccc3)=Nc3ccccc32)c(=O)[nH]c1=O was read as JMJD2A Tudor inh inconclusive, TDP1 block 8%, HP1b binding inh inconclusive, G9a block inconclusive, Sfp inh -17% and BAZ2B inh inconclusive.
Screening Cc1ccc(C[N+](C)(C)C)o1 returned TDP1 block -5%, G9a block 2%[59 µM] and Sfp inh -1%.
For O=C(CCl)c1ccc(Oc2ccc(C(=O)CCl)cc2)cc1 the results were TDP1 block 14%, G9a block inconclusive and Sfp inh 50µM*.
`O=C(CCN1CCN(c2ccccc2)CC1)c1ccc(Br)cc1` gave JMJD2A Tudor inh -32%, HP1b binding inh 21%, G9a block 20µM*, Sfp inh -5% and BAZ2B inh inconclusive.
Screening Cc1cc(/C=C2\C(=O)NC(=O)N(C)C2=O)c(C)n1-c1ccc2c(c1)OCO2 returned JMJD2A Tudor inh -32%, TDP1 block -4%, HP1b binding inh 19%, G9a block -50%, Sfp inh -15% and BAZ2B inh inconclusive.
CCOC(=O)c1ncn2c1CN(C)C(=O)c1cc(N=[N+]=[N-])ccc1-2 was read as TDP1 block 10% and Sfp inh 12%.
For O=C(Oc1ccccc1)N1CCC[C@@]2(CCN(Cc3ccccc3)C2)C1 the results were G9a block -3%[12.7 µM] and Sfp inh 7%.
For COc1ccc(OC)c(N2C(=O)NC(=O)/C(=C\c3ccc([N+](=O)[O-])s3)C2=O)c1 the results were JMJD2A Tudor inh 28µM*, TDP1 block -2%, HP1b binding inh 25µM*, G9a block 8.9µM*, Sfp inh 22µM* and BAZ2B inh 28µM*.
Screening NCCNCCNCCNCCN returned TDP1 block 11%, G9a block 56%[59 µM] and Sfp inh 28%.
For COc1ccc(-c2cc(C(=O)N3CCN(c4ccccc4OC)CC3)c3cc(C(C)C)ccc3n2)cc1 the results were JMJD2A Tudor inh -25%, TDP1 block 3%, HP1b binding inh 20%, G9a block -8%[59 µM] and BAZ2B inh inconclusive.
`O=[N+]([O-])c1cc(-c2ccc([As](=O)(O)O)cc2)ccc1[As](=O)(O)O` gave TDP1 block 35µM*, G9a block 50µM*, Sfp inh -2% and BAZ2B inh inconclusive.
For O=C1NC(=S)SC1=Cc1ccc(N(CCCl)CCCl)cc1 the results were JMJD2A Tudor inh 32µM* and HP1b binding inh inconclusive.
For O=c1cc(-c2ccc(O)c(O)c2)oc2cc(O)cc(O)c12 the results were JMJD2A Tudor inh 45µM*, TDP1 block 11%, HP1b binding inh -15%, G9a block 10µM*, Sfp inh inconclusive and BAZ2B inh 79µM*.
For Cc1cc(N(CCCl)CCCl)ccc1C=Cc1ccncn1 the results were JMJD2A Tudor inh 30% and HP1b binding inh 117%.
For COc1ccc(CN2C(=O)NC(=O)/C(=C/c3ccoc3)C2=O)cc1 the results were JMJD2A Tudor inh 56µM*, HP1b binding inh 22µM*, G9a block 18µM*, Sfp inh inconclusive and BAZ2B inh 50µM*.

Bioassay records from PubChem BioAssay.
